From PubChem BioAssay AID1259415 (National Center for Advancing Translational Sciences (NCATS), 2018)
Hit rate of the full screen: of about 410,000 compounds, about 18,000 (4.4%) were called active. About 7% were inconclusive and are not listed. No stated cut-off is given here; in the data, active means activity change below about -60%; inconclusive means no clear call, values can overlap the other calls; inactive means above about -39%. For the sample, actives were picked, then their nearest neighbours and some compounds at random.

Experiment: qHTS Assay for inhibitors of the human cytomegalovirus (HCMV)
Details: HFF cells, HCMV-luciferase reporter, 72 h; at 57.5 µM; stronger effect = lower value
Description: NCGC Assay Overview: Infection with human cytomegalovirus (HCMV) continues to pose significant threats for pregnant women and immunocompromised hosts. HCMV causes serious morbidity and mortality in transplant recipients, and congenital HCMV is the leading infectious cause of mental retardation and deafness in children. In the 1990s, the annual costs associated with the disease burden of congenital CMV were estimated at around $2 billion. A HCMV vaccine is not available yet and HCMV therapies result in intolerable side effects and emergence of drug resistant viruses. […] Towards this goal we have developed and characterized a luciferase HCMV reporter that was initially used in 96 well plates and then optimized to 1536-well plates for utilization in screening of the MLSMR collection, the NGCG diversity collection and the NCGC Pharmaceutical Collection of approved and investigational drugs.
NCGC Assay Protocol Summary:
This is a cell-based assay for HCMV inhibition in HFFs cells. The screening used 2 compound doses and the HCMV-luciferase at MOI of 1 PFU/cell. Cells were treated and infected with HCMV. At 72 h post infection cell lysates were collected and luciferase activity was determined using the Glomax-Multi + Detection System (Promega, Madison, WI). Data were normalized to the controls for basal activity (buffer only) and known HCMV inhibitors Salinmoycin.
1536-well assay protocol for the assay:
(1) Add 3 ul CMV/HFF cell culture. 1000 cells/well in DMEM nirmal media.
(2) Incubate 16 hr at 37C.
(3) Add 23 nl control compound, 10uM of Salinomycin.
(4) Add 23 nl compounds in DMSO solution.
(5) Add 3 ul CMV suspension. Final 1 puf/ul, Virus stock 2000pfu/ul
(6) Incubate 72 hrs at 37C.
(7) Add 4 ul OneGlo Luc Reagent.
(8) Incubate 5 min at room temperature.
On the % scale 0 is the no-effect control and ±100 the full control effect.

| Compound | activity change, negative = inhibition |
| --- | --- |
| CC1(C(=O)OCC(=O)Nc2ncc(Cl)cc2Cl)CC1(Cl)Cl (configuration not stated) | -27.2% (inactive) |
| CN(C)CCCN(C(=O)c1ccc(S(=O)(=O)N2CCCc3ccccc32)cc1)c1nc2ccc(F)cc2s1 | -113% (active) |
| CCOc1ccc(N(C)S(=O)(=O)c2cc(-c3cnc(C)o3)ccc2OC)cc1 | -20.5% (inactive) |
| Cc1ccc2c(=O)cc(C(=O)Nc3sc4c(c3C(=O)NCc3cccnc3)CCCC4)oc2c1 | -0.307% (inactive) |
| O=C(c1ccco1)N1CCN(C(=O)C2c3ccccc3Oc3ccccc32)CC1 | -21.7% (inactive) |
| COc1ccccc1CN1CCC(CNC(=O)c2cnn(-c3cccc(Cl)c3)c2C2CCN(C(=O)OC(C)(C)C)CC2)CC1 | -108% (active) |
| CC(C)NC(=O)c1nn(-c2ccccc2F)nc1CO | -26.3% (inactive) |
| CCN(CC)c1ccc(/C=N/NC(=O)CNC(=O)c2cccs2)cc1 | -20% (inactive) |
| CCC1CCCCN1C(=O)Cn1c(=O)n(CCCCCC(=O)NCc2ccccc2)c(=O)c2sccc21 (configuration not stated) | -18.6% (inactive) |
| CCOc1ccc(CNC(=O)c2cc(=O)[nH]c3ccc(S(=O)(=O)N4CCCCC4)cc23)cc1 | 66.7% (inactive) |
| COc1ccc(CCNC(=O)C(=O)NCc2ccccc2C)cc1OC | -36% (inactive) |
| O=C(NNC(=O)c1ccco1)Nc1ccccc1 | -62% (active) |
| CCCCCC(=O)N1C[C@H](O)[C@@H](n2cc(COC(=O)c3ccccc3)nn2)C[C@@H]1c1ccc(C)cc1 | -7.72% (inactive) |
| CC(C)n1ncc2c(C(=O)Nc3ccc(CC#N)cc3)cc(C3CC3)nc21 | 30.4% (inactive) |
| CCC(=O)N(Cc1cc2ccccc2[nH]c1=O)c1ccc(OC)cc1 | 18.3% (inactive) |
| CCC(C)Cn1c(O)cc2nn(-c3nc4ccccc4s3)c(=O)c-2c1C (configuration not stated) | -80.3% (active) |
| O=C(NC(Nc1nc2ccc([N+](=O)[O-])cc2s1)(C(F)(F)F)C(F)(F)F)c1ccccc1 | -103% (active) |
| COC(=O)c1c(NC(=O)CSc2nncs2)sc2c1CCCCC2 | -61.6% (active) |
| CCCN1CCN(CCCNC(=O)c2ccc3nc(Cc4ccccc4)oc3c2)CC1 | 8.36% (inactive) |
| NC(=O)CSc1nc2c(oc3ccccc32)c(=O)n1Cc1ccccc1 | -22.4% (inactive) |
| CCCOC1CCCN(C(=O)c2cc(COc3cncc(Cl)c3)on2)C1 (configuration not stated) | 45.7% (inactive) |

| Compound | activity change, negative = inhibition |
| --- | --- |
| Cc1cc(-c2ccccc2)n2nc(-c3ccccc3)cc2n1 | -2.35% (inactive) |
| COc1cccc(Cn2c(SCc3ccc(C(=O)N4CCC(C)CC4)cc3)nc3ccncc32)c1 | -13.1% (inactive) |
| CCCn1c(C(C)Nc2nc(-c3ccc(C)cc3)cs2)nc2cc(Cl)c(N3CCCCC3)cc21 (configuration not stated) | 2.56% (inactive) |
| CS(=O)(=O)c1ccccc1C(=O)Nc1ccc2sccc2c1 | 22.5% (inactive) |
| COc1ccccc1CN1CCCC(N2CCN(c3ccc(F)cc3)CC2)C1 (configuration not stated) | -1.19% (inactive) |
| COC(=O)CC(CC(=O)OC)n1cccc1 | 19.2% (inactive) |
| O=C1C=CN2CCCC2CC1 (configuration not stated) | -5.48% (inactive) |
| CCN(CC)S(=O)(=O)c1cc([N+](=O)[O-])ccc1N=Nc1c(O)n(C)c2ccccc12 | -37.9% (inactive) |
| CCc1nc2cccnc2n1-c1ccc(CC(=O)Nc2c(C)cccc2C)cc1 | 0% (inactive) |
| CCOC(=O)N1CCN(C(=O)COCc2cc(-c3ccc4c(c3)OCO4)on2)CC1 | -33.7% (inactive) |
| Cc1nnc(SCc2nc3ccccc3nc2C)s1 | 32.2% (inactive) |
| CC(C)c1ccc(S(=O)(=O)N2CCN(C(=O)c3ccc(N4CCCC4)c([N+](=O)[O-])c3)CC2)cc1 | -16.3% (inactive) |
| O=C(Nc1ccc(CSc2ccccc2)cc1)c1ccc(CN2CCOCC2)cc1 | -79.7% (active) |
| N#Cc1ccc(C(c2nnnn2CCc2ccccc2)N2CCCCCC2)cc1 (configuration not stated) | -31.2% (inactive) |
| NC(=O)C1CCN(C(=O)COc2cccc3cccnc23)CC1 | -88.1% (active) |
| CCOc1cc(CNC(=O)c2sc3ncnc(N(C)C4CCCCC4)c3c2C)ccc1OC | -22.8% (inactive) |
| Cc1cccc(N2CCN(C(=O)CCn3c(=O)c4cccn4c4cccnc43)CC2C)c1 (configuration not stated) | 15% (inactive) |
| Cc1ccc(S(=O)(=O)Nc2ccccc2CNc2c(C)n(C)n(-c3ccccc3)c2=O)cc1 | -7.12% (inactive) |
| CCOC(=O)Cn1c(CN(Cc2ccccc2)Cc2ccccc2)nc2c1c(=O)[nH]c(=O)n2C | 31.2% (inactive) |
| O=C(Nc1ccccc1Cl)N1CCN(c2ccc3nncn3n2)CC1 | -11.9% (inactive) |
| CCOC(=O)C1CN(S(=O)(=O)c2ccc(OC)cc2)c2cc(Cl)ccc2O1 (configuration not stated) | -61.8% (active) |
